Assay outcomes (PubChem)
AddAB inh: growth inhibition of E. coli expressing H. pylori AddAB, primary screen, AddAB inhibitor project, absorbance; inhibition, % at 11.9 µM; 330,000 tested, 0.29% active; in the data active = inhibition above about 12%
E coli growth-1: E. coli V3065 growth inhibition, primary screen, counter-screen for AddAB inhibitor project, absorbance, OD600; inhibition, % at 11.9 µM; 330,000 tested, 0.27% active; 18 h;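 active = inhibition above the campaign's mean inhibition across all tested compounds plus 3 SD, cut at about 9.9% in these data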;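 note: uninfected addAB+ strain grown without phage in ampicillin broth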
Tat transport: E. coli Tat export inhibitors, primary screen, MC4100, TorA-mCherry reporter, fluorescence, single point. 340,000 tested, 0.036% active. inhibition, % at 10 µM. AID 488895, 2010;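 active = mean replicate inhibition at least 50% and at least half of replicates individually reaching 50%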;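 note: exported cargo escapes ClpAP degradation while cytoplasmic cargo is degraded and loses fluorescence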
E coli growth-2: E. coli growth inhibition, primary screen, OD600 | AID 1053175, 2014 | 330,000 tested, 0.21% active | OD600 absorbance (concentration not given with the values) | Escherichia coli growth, 23 h; stronger effect = lower value;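 active = OD600 absorbance below the run mean of sample wells minus 3.6 SD, in any replicate, cut at about 0.56 in these data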
phage Ecoli inh: growth loss of phage-infected E. coli, primary screen, RecBCD inhibitor project, absorbance, with phage, HTS; 360,000 tested, 0.26% active; AID 651602, 2012; inhibition, % at 11.9 µM; in the data active = inhibition above about 11%
AddAB conf: growth loss of phage-infected E. coli expressing H. pylori AddAB, confirmation, AddAB inhibitor project, absorbance, E. coli V3065, T4 phage, triplicate | inhibition, % at 11.9 µM | OD; T4 phage with gene 2 nonsense mutations | 880 tested, 64% active | shares compounds with AddAB inh;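 active = mean inhibition above a set limit taken from the earlier primary screen, cut at about 13% in these data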;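 note: higher means less bacterial growth since AddAB block lets phage replicate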
RecBCD counter: growth loss of RecBCD+ E. coli with mutant T4 phage, counter-screen for AddAB inhibitor project, absorbance, V66 E. coli; 880 tested, 73% active; OD growth; shares compounds with AddAB inh; inhibition, % at 11.9 µM;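 active = mean inhibition above the mean of solvent-only control wells plus 3 SD, cut at about 4% in these data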;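 note: optical density read after an 18 h incubation at 37 °C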
bact viab count: bacterial viability inhibition counter-screen, confirmation, counter-screen for AddAB inhibitor project, absorbance; shares compounds with AddAB inh; AID 488956, 2010; 880 tested, 35% active; absorbance (AddAB counterscreen); inhibition, % at 11.9 µM; in the data active = inhibition above about 25%
RecBCD conf: growth loss of phage-infected RecBCD+ E. coli, confirmation, RecBCD inhibitor project, absorbance, E. coli V66, T4 gene 2 phage; shares compounds with phage Ecoli inh; E. coli V66 + T4 2- phage, growth OD; inhibition, % at 11.9 µM; 890 tested, 45% active; AID 651982, 2013;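 active = mean inhibition over triplicates exceeding the hit threshold derived in the original primary screen, cut at about 11% in these data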
Ecoli viability: E. coli viability inhibition, counter-screen for RecBCD inhibitor project, absorbance, high throughput. shares compounds with phage Ecoli inh. 890 tested, 29% active. absorbance (OD) growth. inhibition, % at 11.9 µM. AID 651983, 2013; in the data active = inhibition above about 20%;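 note: E. coli strain V66 grown with compound alone and no phage infection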
AddAB phage OD: growth loss of phage-infected AddAB-carrying E. coli, confirmation, counter-screen for RecBCD inhibitor project, absorbance, E. coli V3065, T4 phage | shares compounds with phage Ecoli inh | E. coli expressing H. pylori AddAB + T4 phage, OD growth; gene 2 mutant T4, recBCD-deleted host | inhibition, % at 11.9 µM | 890 tested, 45% active | AID 651984, 2013;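 active = mean inhibition above the solvent-only control wells' mean plus 3 SD, cut at about 22% in these data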;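 note: higher means less bacterial growth from phage killing when AddAB is blocked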
Each line names hits and unclear results; the compound was inactive in the other large screens (follow-up assays come after a bar, where shown). In the library only some 0.5% were active in any assay of this set; here they are far more common.

O=C1C=CC(=O)C2C1C1(Cl)C(Cl)=C(Cl)C2(Cl)C1(Cl)Cl (stereo not given)	E coli growth-2 0.512 (no result: AddAB inh, E coli growth-1)
CN(C)c1ccc(/C=C/c2cc[n+](C)c3ccccc23)cc1	none (no result: AddAB inh, E coli growth-1, E coli growth-2)
COC(=O)C1=C(c2ccc(OC)c(OC)c2)C[C@@H]2CC[C@H]1N2C(=O)NC1CCCCC1	none (no result: E coli growth-2)
CCOC(=O)[C@@]1(C#N)C(c2ccc(Cl)c(Cl)c2)[C@H](C(N)=O)N2C=C(C(C)=O)C=C[C@H]21 (stereo not given in full)	none
CCCNC(=O)N1C2CCC1C(C(=O)OC)=C(c1cc3ccccc3o1)C2 (stereo not given)	none (no result: AddAB inh, E coli growth-1, Tat transport, phage Ecoli inh)
CCC(C)C(NC(=O)CCCNC(=O)CCC(=O)OC1O[C@H]2OC3(C)CC[C@H]4[C@H](C)CCC(C1C)C24OO3)C(=O)O (stereo not given in full)	none (no result: E coli growth-2)
CCCCCCC[n+]1ccc(-c2cc[n+](CCCCCCC)cc2)cc1	AddAB inh 31.4, E coli growth-1 24.9, phage Ecoli inh 19.3 | AddAB conf inactive | RecBCD counter 18.9 | bact viab count inactive | RecBCD conf inactive | Ecoli viability inactive | AddAB phage OD inactive
O=C(c1ccc(N2CCCCC2)c([N+](=O)[O-])c1)N1CCC2(CC1)OCCO2	E coli growth-2 0.524
Nc1cc(Cl)c2nonc2c1[N+](=O)[O-]	E coli growth-2 0.437
C[C@@H]1O[C@@H](O[C@H]2C[C@@H](O)[C@]3(CO)[C@H]4[C@H](O)C[C@]5(C)[C@@H](C6COC(=O)C6)CC[C@]5(O)[C@@H]4CC[C@]3(O)C2)[C@H](O)[C@H](O)[C@H]1O (stereo not given in full)	AddAB inh 98.3, E coli growth-1 95.7 (no result: E coli growth-2) | AddAB conf inactive | RecBCD counter inactive | bact viab count inactive
Cc1cc(O)ccc1Cl	none (no result: AddAB inh, E coli growth-1, Tat transport, E coli growth-2)
CCCCCCCCC(=O)NCc1ccc(O)c(OC)c1	AddAB inh 98.3, E coli growth-1 99.8 | AddAB conf inactive | RecBCD counter inactive | bact viab count inactive
COc1ccc(N2C(=O)NC(=O)/C(=C\c3ccc([N+](=O)[O-])s3)C2=O)cc1	E coli growth-2 0.474
O=C(CCNC(=O)N1C[C@H]2C[C@@H](C1)c1cccc(=O)n1C2)Nc1cccc(Cl)c1	none
Cc1[nH]c2ccc(OC(F)(F)F)cc2c1CCNCc1ccc(Cl)cc1	E coli growth-2 0.502 (no result: AddAB inh, E coli growth-1)
COc1cc(CNCCc2ccc3c(c2)OCO3)ccc1O	none
Cc1cc(O)c2c(c1)C(=O)C13C(=C2O)C(=O)[C@H]2[C@@H](O)[C@@H]1[C@H]1[C@H](O)[C@@H]3C(=O)C3=C(O)c4c(O)cc(C)cc4C(=O)C312 (stereo not given in full)	AddAB inh 60.1, E coli growth-1 76.4, Tat transport 129.7, E coli growth-2 0.067 (no result: phage Ecoli inh) | AddAB conf 36.1 | RecBCD counter 31.8 | bact viab count 42.6
O=[N+]([O-])c1c(Cl)c(Cl)c(Cl)c(Cl)c1Cl	none (no result: AddAB inh, E coli growth-1, E coli growth-2)
Oc1ccc(Cl)c(Cl)c1Cl	E coli growth-2 0.521
CC1CN(c2ccccn2)C(C)CN1C(=O)C(O)(c1ccccc1)c1ccccc1 (stereo not given)	none (no result: AddAB inh, E coli growth-1)
COC(=O)C1=C(c2ccc(F)cc2OCc2ccccc2)CC2CCC1N2C(=O)NCc1ccccc1OC (stereo not given)	none (no result: AddAB inh, E coli growth-1, Tat transport, phage Ecoli inh)
CC1CCCN(c2ccc(C(=O)N3CCC4(CC3)OCCO4)cc2[N+](=O)[O-])C1 (stereo not given)	none (no result: E coli growth-2)
O=[N+]([O-])c1ccc(NCCCN2CCOCC2)nc1	none
OC(Cn1c2ccccc2c2ccccc21)C[n+]1cccc2ccccc21 (stereo not given)	none
COC(=O)C1=C(c2cc3ccccc3s2)C[C@@H]2CC[C@H]1N2C(=O)N1CCOCC1	none (no result: E coli growth-2)
CCN1/C(=C\C=C\C2=[N+](CC)c3ccccc3C2(C)C)C(C)(C)c2ccccc21	AddAB inh 35.4, E coli growth-1 30.5, E coli growth-2 0.525 (no result: phage Ecoli inh) | AddAB conf 51.0 | RecBCD counter 23.4 | bact viab count 45.6
c1ccc2c(c1)[IH]c1ccccc1-2	phage Ecoli inh 100.8 (no result: AddAB inh, E coli growth-1, E coli growth-2)
C[C@@H]1CC[C@H]2[C@@H](C)C(=O)O[C@@H]3O[C@@]4(C)CC[C@@H]1[C@]32OO4	E coli growth-2 0.446
Cc1ccc(-c2nc(N3CCOCC3)s[n+]2-c2ccccc2)cc1	E coli growth-2 0.509
Cc1ccccc1NC(=NCCCN1CC1)Nc1ccccc1C	none (no result: AddAB inh, E coli growth-1, E coli growth-2)
Cc1nn(Cc2ccccc2)c(C)c1C(=O)NCc1ccccc1	Tat transport 54.6
CN(C)[C@@H]1C(=O)C(C(N)=O)=C(O)[C@@]2(O)C(=O)C3=C(O)c4c(O)cccc4[C@@](C)(O)[C@H]3[C@H](O)[C@@H]12	none (no result: E coli growth-2)
COc1ccc(N=C(C)c2c(O)n(C3CCCCC3)c(=O)[nH]c2=O)c(OC)c1	none
COC(=O)C1=C(c2cccc(OCc3ccccc3)c2)CC2CCC1N2C(=O)NC1CCN(Cc2ccccc2)CC1 (stereo not given)	none (no result: AddAB inh, E coli growth-1, Tat transport, phage Ecoli inh)
Oc1c(Cl)c(Cl)c(Cl)c(Cl)c1Cl	AddAB inh 13.2, E coli growth-1 11.3, phage Ecoli inh 12.0 | AddAB conf inactive | RecBCD counter 16.6 | bact viab count inactive
CN(C)c1ccc(C=Cc2cc[n+](C)c3ccccc23)cc1	E coli growth-2 0.388 (no result: AddAB inh, E coli growth-1, Tat transport, phage Ecoli inh)
CCC(C)NC(=O)CCC(=O)OC1O[C@H]2OC3(C)CC[C@H]4[C@H](C)CCC(C1C)C24OO3 (stereo not given in full)	E coli growth-2 0.499 (no result: AddAB inh, E coli growth-1)
CC(C)NC1C2CCC(CC2)C1(O)c1ccc(Cl)c(Cl)c1 (stereo not given)	none (no result: AddAB inh, E coli growth-1, Tat transport, E coli growth-2)
c1ccc2c[n+](CCCCCCCCCC[n+]3ccc4ccccc4c3)ccc2c1	none (no result: AddAB inh, E coli growth-1, Tat transport, E coli growth-2)
